Source: PubChem
Rows were chosen to be rich in hits. Some 2.2% of all compounds tested hit in one or more screens of this group.
GASC-1 inh: inhibitors of GASC-1 histone demethylase, primary screen, biochemical, fluorescence, DELFIA europium | Lysine-specific demethylase 4C (Homo sapiens), Q9H3R0 | GST-JMJD2C(1-420) H3K9me3 demethylation | inhibition, % at 2.35 µM | hit rate 0.069% among 330,000;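 active = more than half of a compound's replicate wells show inhibition beyond 50%, single wells judged on their own value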;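 also: signal counts dimethyl H3K9 product captured on neutravidin plate; 0% = median of DMSO wells and 100% = 0.3 times that DMSO median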
V-ATPase pH: regulators of yeast V-ATPase proton pumping, primary screen, pHLuorin cytosolic pH fluorescence; S. cerevisiae; response, % at 10 µM; hit rate 0.37% among 350,000; in the data active = response mostly above about 7.3%, no sharp cut-off; inactive = mostly below about 5.4%; also: actives read high
VLA-4 inh: inhibition in human VLA-4 binding assay, primary screen, VLA-4 allosteric modulator project, MLPCN library, flow cytometry, VLA-4 expressing cells; Integrin alpha-4 (Homo sapiens), P13612; ligand binding flow cytometry; inhibition, % (about 7 µM as worked out from the volumes in the protocol); hit rate 0.2% among 330,000; in the data active = inhibition above about 50%
m5-HT2A agonist: mouse Htr2a agonists via beta-arrestin recruitment, primary screen, cell-based, luminescence | 5-hydroxytryptamine receptor 2A (Mus musculus), P35363 | activation, % at 7.6 µM | AID 624169, 2012 | hit rate 0.66% among 360,000 | CHO-K1 mHTR2A beta-arrestin complementation; percent of 30 µM serotonin response;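 active = activation above a run cutoff, the mean activation of all tested compounds plus 3 SD, cut at about 14% in these data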;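 also: 0% = plate median of compound wells and 100% = 30 µM serotonin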
Exocytosis inh: LAMP-1 surface exposure blockers, TALL-104 cells – cell-based, flow cytometry, MLPCN library, primary screen; AID 651702, 2012; TALL-104 LAMP-1 surface exposure; cells stimulated with thapsigargin and PMA; hit rate 0.66% among 360,000; inhibition, % at 10 µM;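 active = inhibition above about 55%, limit read from the data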
MEX-5 binding: MEX-5 zinc finger RNA-binding disruptors – biochemical, C. elegans, fluorescence polarization, MLPCN library, primary screen; Zinc finger protein mex-5 (Caenorhabditis elegans), Q9XUB2; MEX-5/FITC-TCR2 RNA binding; hits give low values; activity score (negative = inhibition of binding), % at 10 µM; hit rate 0.38% among 300,000; AID 1832, 2009;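 active = inhibition past about -25% in most replicates, and total fluorescence under double the plate's negative control median, limit read from the data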;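 also: 0% = DMSO and -100% = 5 µM competing unlabeled TCR2 RNA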
Target sequence (Q9XUB2 whole entry, looked up): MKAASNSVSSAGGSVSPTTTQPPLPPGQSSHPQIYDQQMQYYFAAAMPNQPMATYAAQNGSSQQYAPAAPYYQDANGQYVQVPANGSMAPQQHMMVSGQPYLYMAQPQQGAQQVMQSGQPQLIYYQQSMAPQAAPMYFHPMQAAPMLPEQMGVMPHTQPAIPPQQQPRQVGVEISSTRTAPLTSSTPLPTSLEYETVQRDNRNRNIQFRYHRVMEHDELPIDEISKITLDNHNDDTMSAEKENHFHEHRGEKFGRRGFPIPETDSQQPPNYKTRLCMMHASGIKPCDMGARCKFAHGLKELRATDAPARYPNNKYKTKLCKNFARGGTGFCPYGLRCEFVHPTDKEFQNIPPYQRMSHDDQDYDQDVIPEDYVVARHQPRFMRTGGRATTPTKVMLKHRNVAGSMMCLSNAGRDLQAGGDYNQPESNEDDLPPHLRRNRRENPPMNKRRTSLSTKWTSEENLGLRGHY
OPRM1 ag: OPRM1 agonists via beta-arrestin recruitment, confirmation, counter-screen for mouse HTR2A agonist project, cell-based, luminescence, single concentration | shares compounds with m5-HT2A agonist | U2OS OPRM1 beta-arrestin PathHunter; DMSO 0%, DAMGO 9.3 µM 100% | activation, % at 9.3 µM | hit rate 5.3% among 2,300;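 active = mean activation above the mean of DMSO-only wells plus 3 SD, cut at about 0.5% in these data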
HTR2A ag conf: mouse HTR2A agonists, beta-arrestin recruitment, confirmation, cell-based, luminescence, CHO-K1 PathHunter, triplicate; shares compounds with m5-HT2A agonist; DMSO 0%, 30 µM serotonin 100%; activation, % at 7.6 µM; hit rate 19% among 2,300; AID 624381, 2012;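 active = mean activation across triplicates above the hit threshold derived in the original primary screen, cut at about 15% in these data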
Active calls of the source: *.

`c1ccc(CNc2c(C3CCNCC3)nc3scc(-c4ccccc4)n23)cc1` gave m5-HT2A agonist 5 and Exocytosis inh 0.
`Cc1cc(C)c2oc(C(=O)NC3CCS(=O)(=O)C3)cc(=O)c2c1` (stereo not given) gave GASC-1 inh 3, V-ATPase pH 2, VLA-4 inh 9, m5-HT2A agonist -2, Exocytosis inh -2 and MEX-5 binding 1.
`Cc1c(C(=O)NC2CC(=O)N(c3ccc4c(c3)OCCO4)C2)cccc1[N+](=O)[O-]` (stereo not given) gave GASC-1 inh -9, V-ATPase pH -7, VLA-4 inh 19, m5-HT2A agonist 10, Exocytosis inh -1 and MEX-5 binding 2.
Screening Cc1c(C(=O)NCc2ccccc2C(F)(F)F)sc(=O)n1Cc1ccc2ccccc2c1 returned m5-HT2A agonist 0 and Exocytosis inh 1.
Cc1cc(C)nc(SCC(=O)c2ccc(F)c(C)c2)n1 was read as GASC-1 inh -7, V-ATPase pH -3, VLA-4 inh 1, m5-HT2A agonist 36*, Exocytosis inh -4, MEX-5 binding 0, OPRM1 ag -1 and HTR2A ag conf -1.
For COc1ccc2c(c1)c(=O)oc1cc(OCC(=O)NC3CC3)ccc12 the results were GASC-1 inh -1, V-ATPase pH -1, VLA-4 inh -1, m5-HT2A agonist 15*, Exocytosis inh 5, MEX-5 binding 0, OPRM1 ag 0 and HTR2A ag conf -4.
COc1ccc2c(c1)C(O)C(CO)C(C(=O)O)C2 (stereo not given) was read as V-ATPase pH -1, m5-HT2A agonist 16*, Exocytosis inh -1, OPRM1 ag -1 and HTR2A ag conf -3.
`CC(CC(=O)NCc1ccc(F)cc1)c1ccccc1` (stereo not given) gave GASC-1 inh 1, V-ATPase pH 0, VLA-4 inh 8, m5-HT2A agonist 5, Exocytosis inh 1 and MEX-5 binding -2.
CCCC[C@@H]1CNC(=O)C(=O)N1CCc1cc(C(F)(F)F)cc(C(F)(F)F)c1 was read as GASC-1 inh 8, V-ATPase pH 1, VLA-4 inh 28, m5-HT2A agonist 15*, Exocytosis inh -13, MEX-5 binding 0, OPRM1 ag 0 and HTR2A ag conf -2.
`CCC(CC)c1nnc(NC(=O)CN2C(=O)NC3(CCCC3)C2=O)s1` gave GASC-1 inh -1, V-ATPase pH -1, VLA-4 inh -4, m5-HT2A agonist 3, Exocytosis inh 2 and MEX-5 binding -1.
`Nc1ncnc2[nH]c(=S)[nH]c12` gave V-ATPase pH 4, m5-HT2A agonist 17*, Exocytosis inh -10, OPRM1 ag 0 and HTR2A ag conf 0.
For CCCCCCCCN1C(=O)[C@H](CC(=O)NCCC(C)C)C[C@@]2(C(=O)OC)CC(C)(C)CC=C12 the results were m5-HT2A agonist -4 and Exocytosis inh -2.
Cc1cc(-c2ccc(C)c(S(=O)(=O)NCCCN3CCN(c4ccccc4)CC3)c2)on1 was read as GASC-1 inh -9, V-ATPase pH 0, VLA-4 inh 13, m5-HT2A agonist -9, Exocytosis inh 7 and MEX-5 binding -1.
`CC(Oc1ccccc1F)C(=O)NNC(=O)Cc1ccc(S(=O)(=O)N2CCOCC2)s1` (stereo not given) gave V-ATPase pH -1, m5-HT2A agonist 3 and Exocytosis inh 2.
`O=C(N/N=C/c1ccc(OC(=O)c2ccccc2)c([N+](=O)[O-])c1)c1ccc(O)cc1` gave GASC-1 inh 43, V-ATPase pH -3, VLA-4 inh -4, m5-HT2A agonist 16*, Exocytosis inh -2, MEX-5 binding -2, OPRM1 ag -1 and HTR2A ag conf -6.
Screening O=C(CSc1nc2nn(-c3ccccc3)c(=O)c-2c2n1CCCCC2)NCCCc1ccccc1 returned GASC-1 inh -3, V-ATPase pH -3, VLA-4 inh 2, m5-HT2A agonist 0, Exocytosis inh 14 and MEX-5 binding -1.
For Cn1c(NC(=O)C[n+]2cc(-c3ccc(F)cc3)n3c2CCC3)cc(=O)n(C)c1=O the results were GASC-1 inh -15, V-ATPase pH -1, VLA-4 inh 5, m5-HT2A agonist 15*, Exocytosis inh 1, MEX-5 binding -1, OPRM1 ag -1 and HTR2A ag conf -3.
CCOC(=O)C(C(=O)Nc1cccc(C)n1)C1CCCCC1 (stereo not given) was read as GASC-1 inh -7, V-ATPase pH 1, VLA-4 inh 13, m5-HT2A agonist 14*, Exocytosis inh 0, MEX-5 binding 1, OPRM1 ag 0 and HTR2A ag conf -4.
Screening COc1ccc(-n2c(SCC(=O)Nc3cc(C)on3)nc3c(c2=O)SCC3)cc1OC returned GASC-1 inh -16, V-ATPase pH -2, VLA-4 inh -7, m5-HT2A agonist 23*, Exocytosis inh 3, MEX-5 binding -1, OPRM1 ag -1 and HTR2A ag conf -4.
For O=C(O)C1C2CCC(C2)C1C(=O)NCCc1cccc(Cl)c1 (stereo not given) the results were GASC-1 inh -4, V-ATPase pH 2, VLA-4 inh 19, m5-HT2A agonist 24*, Exocytosis inh 4, MEX-5 binding -1, OPRM1 ag 0 and HTR2A ag conf 1.
COc1ccc(-n2c(C)cc(/C=C3\C(=N)N4N=C(CC(=O)N5CCOCC5)SC4=NC3=O)c2C)cc1 was read as GASC-1 inh 15, V-ATPase pH -2, VLA-4 inh -3, m5-HT2A agonist 3, Exocytosis inh 9 and MEX-5 binding -3.
`COc1ccc(N2C(=O)CSC2c2cccc(OC)c2OC)cc1` (stereo not given) gave GASC-1 inh -6, V-ATPase pH 4, VLA-4 inh 0, m5-HT2A agonist 19*, Exocytosis inh -3, MEX-5 binding 3, OPRM1 ag -1 and HTR2A ag conf -2.
NC(=O)C1Cc2ccccc2CN1C(=O)c1cc(C2CC2)nn1-c1ccccc1 (stereo not given) was read as GASC-1 inh 8, V-ATPase pH 4, VLA-4 inh -8, m5-HT2A agonist -1 and Exocytosis inh 2.
